# Screens from PubChem BioAssay.
# The list is not random: actives were taken first. Their share in the collection is about 2.3%.
# TRPV1 PAM: potentiators of human vanilloid receptor 1 (TRPV1); Q8NER1; TRPV1-expressing cells, Fluo-8 calcium influx, capsaicin EC20 potentiation; potentiation, % at 8.33 µM; 320,000 tested, 0.02% active; in the data active = potentiation above about 80%; inconclusive = between about 30% and that limit; also: 0% is about no effect
# Target sequence (Q8NER1 whole entry, looked up): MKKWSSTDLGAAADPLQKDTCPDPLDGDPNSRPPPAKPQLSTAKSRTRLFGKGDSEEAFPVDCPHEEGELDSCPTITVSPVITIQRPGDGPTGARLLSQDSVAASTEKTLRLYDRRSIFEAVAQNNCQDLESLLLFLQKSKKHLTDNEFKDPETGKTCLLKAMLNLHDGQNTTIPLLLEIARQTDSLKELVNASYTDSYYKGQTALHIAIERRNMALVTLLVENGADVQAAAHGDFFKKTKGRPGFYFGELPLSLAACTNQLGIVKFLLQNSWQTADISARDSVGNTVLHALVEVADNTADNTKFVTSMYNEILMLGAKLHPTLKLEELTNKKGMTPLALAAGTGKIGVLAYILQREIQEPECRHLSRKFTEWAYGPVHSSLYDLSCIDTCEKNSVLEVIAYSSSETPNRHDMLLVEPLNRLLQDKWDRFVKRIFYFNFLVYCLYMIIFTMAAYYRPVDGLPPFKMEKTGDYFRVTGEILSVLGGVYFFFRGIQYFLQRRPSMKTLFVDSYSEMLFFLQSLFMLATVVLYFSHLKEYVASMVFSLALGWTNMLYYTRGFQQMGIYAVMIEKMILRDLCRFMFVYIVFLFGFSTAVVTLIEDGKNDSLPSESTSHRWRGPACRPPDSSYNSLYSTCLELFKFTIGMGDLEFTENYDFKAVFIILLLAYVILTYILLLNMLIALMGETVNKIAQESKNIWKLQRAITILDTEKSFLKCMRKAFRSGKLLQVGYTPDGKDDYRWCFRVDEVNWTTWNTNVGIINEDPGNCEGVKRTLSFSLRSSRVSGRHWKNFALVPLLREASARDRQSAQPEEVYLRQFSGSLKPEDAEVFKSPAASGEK
#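 Cells expressing TRPV1 were dye-loaded with Fluo-8 and read kinetically: 10 s baseline, 3 min after compound (agonist portion), then 2 min after EC20 capsaicin (allosteric enhancer portion). Calcium-bound dye fluorescence at 480/520 nm.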
# FUS suppressor: suppressors of FUS proteinopathy in yeast. Potency, µM (doses to about 76.6 µM), usual class: activators. S. cerevisiae FUS-expressing, growth rescue, OD600, 24 h. 390,000 tested, 0.24% active;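 also: potency is read from the fitted curve at half-maximal effect; plate controls were DMSO vehicle for no effect and reference control for full effect; nearly all actives have a fitted effect of over 55% in size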
#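 Compound concentration series was pinned onto galactose-induced FUS-expressing yeast seeded at OD 0.005. Plates sat 24hr at 30C; absorbance at 600 nm gave growth. DMSO served as background control.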
# Giardia killer: kills Giardia lamblia; Giardia lamblia trophozoite viability; activity change, % at 7.66 µM, hits read low; 340,000 tested, 0.15% active; AID 540267; in the data active = activity change below about -80%; inconclusive = between about -30% and that limit;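 also: parasites exposed to compound for two days anaerobically before the ATP read; % is scaled to controls: 0 for no effect and ±100 for the full control effect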
#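 Luminescent ATP signal served as the viability read-out, measured 15-30 min after adding ATP detection reagent to trophozoites that had been incubated with compounds for 48 hrs at 37 deg C anaerobically at 100 cells/well.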
# TRPV1 agonist: human TRPV1 agonism; activation, % at 8.33 µM; Q8NER1; AID 540275; TRPV1-expressing cells, Fluo-8 calcium influx, agonist mode; 320,000 tested, 0.19% active; in the data active = activation above about 80%; inconclusive = between about 30% and that limit; also: 0% is about no effect
#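 Cells expressing TRPV1 were dye-loaded with Fluo-8 and read kinetically: 10 s baseline, 3 min after compound (agonist portion), then 2 min after EC20 capsaicin (allosteric enhancer portion). Calcium-bound dye fluorescence at 480/520 nm.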
# ELG1 DNA repair: blocks ELG1-dependent DNA repair in HEK293T cells. HEK293T ELG1-luciferase reporter, luminescence, 16 h; DNA damage induced by 5-fluorouridine. Potency, µM (titrated, usually from 46.1 µM), for inactives: at the highest dose activity change, negative = inhibition, most hits filed as inhibitors. 330,000 tested, 2.3% active. AID 504467; also: potency is read from the fitted curve at half-maximal effect; % is scaled to controls: 0 for no effect and ±100 for the full control effect; nearly all actives have a fitted effect of over 55% in size
#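 In this reporter screen, reduction of luminescence relative to DMSO vehicle indicated activity. Compounds and 5-fluorouridine were added together to 2,000 cells per well, incubated for 16 hr at 37 °C, then developed with ONE-Glo.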
# The depositor's hits bear a star; i = inactive; ? = inconclusive; . = no result given. Unless noted, calls follow the shape of the dose curve; as a rule, active = well fitted curve in the direction sought with a large enough effect; inconclusive = small, poorly fitted or top-dose-only effect, or another doubt; inactive = no such curve, though single readings can be large; an effect the other way counts as inactive or inconclusive.
SMILES,TRPV1 PAM,FUS suppressor,Giardia killer,TRPV1 agonist,ELG1 DNA repair
COc1ccc(N(C)S(=O)(=O)c2cccc(C(=O)N3CCN(Cc4ccc5c(c4)OCO5)CC3)c2)cc1,10,i,-21,4,-21%
O=C(CN1CCN(c2ccc(O)cc2)CC1)Nc1ccc2c(c1)OCCCO2,-1,i,4,-2,18µM*
COc1ccc(N2CC(NC(=O)c3ccc(S(=O)(=O)N4CCCCC4)cc3)CC2=O)cc1 (configuration not stated),.,i,.,.,.
COc1ccc(Cl)cc1NC(=O)COC(=O)/C=C/c1c(C)nn(C2CCS(=O)(=O)C2)c1Cl (configuration not stated),7,?,3,-1,13µM*
CC1CCN(S(=O)(=O)c2ccc3c(c2)C(=NO)c2cc(S(=O)(=O)N4CCC(C)CC4)ccc2-3)CC1,0,i,5,3,5.2µM*
Cc1ccc(C(C)C)c(OCC(=O)Nc2ccc(N3CCOCC3)cc2N2CCOCC2)c1,-15,i,24,15,18µM*
COCCCNc1ncnc2c1[nH]c1ccccc12,-3,.,.,-3,-13%
CC1(C)Oc2ccc3ccc(=O)oc3c2C(N2CCCCC2)C1O (configuration not stated),1,i,3,-3,17%
COc1ccc(CCNc2ccc(N3C(=O)CC(C)C3=O)cc2[N+](=O)[O-])cc1OC (configuration not stated),?,i,-6,2,3.7µM*
CCc1ccc(NC(=O)c2ccc3c(=O)n4nc(Nc5ccccc5C)sc4nc3c2)cc1,.,i,.,.,.
CCN(C[C@H]1N[C@@](CC)(C(=O)OC)[C@H]2C(=O)N(Cc3ccccc3)C(=O)[C@@H]12)C(=O)c1ccccc1,.,i,-14,.,21µM*
O=C(Cc1cccc2ccccc12)N/N=C/c1ccc(Sc2cccc3cccnc23)o1,15,.,.,2,16µM*
O=c1c2ccccc2n(Cc2ccco2)n1[C@@H](Cc1ccccc1)Cn1cc(-c2ccc(-c3ccccc3)cc2)nn1,.,18µM*,.,.,.
CCOC(=O)c1ccc(NC(=O)/C=C/c2cccs2)cc1,2,i,8,84*,?
CCC(C)NC(=O)c1c(N)n(/N=C/c2cccnc2)c2nc3ccccc3nc12 (configuration not stated),-5,i,-7,8,12µM*
NCCCN(Cc1ccccc1)c1ccc(Br)cn1,.,.,-29,.,.
COc1ccc2ncc(S(=O)(=O)c3ccccc3)c(N3CCN(c4ccccc4)CC3)c2c1,1,i,?,14,16µM*
COc1ccc(CNC(=O)CN2C(=O)NC(c3ccccc3)(c3ccccc3)C2=O)cc1,.,.,2,.,-16%
Cc1ccc(-c2cn3cccc(C)c3n2)cc1,-20,i,-13,15,?
COCCNC(=O)c1c(N)[nH]c(C(=O)c2ccc(Br)cc2)c1-c1c(OC)ccc2ccccc12,.,i,.,.,.
Cc1nc2ccccc2c2oc(C(=O)N3CCc4ccccc4C3)cc12,-19,i,-8,17,26µM*
CCOC(=O)N1CCN(Cc2nc(N)nc(Nc3ccc(Oc4ccccc4)cc3)n2)CC1,19,?,8,-2,12µM*
COc1ccccc1/C=C/C(=O)N1CCN(S(=O)(=O)c2cccs2)CC1,.,?,3,.,21µM*
CCC(=O)c1ccc(OCC(=O)N2CCc3cc(OC)c(OC)cc3C2)cc1,19,i,1,11,-22%
Cc1nc(-n2nc(C)c(Cc3ccc(Cl)cc3)c2C)sc1C(=O)N1CCCCC1C (configuration not stated),.,i,.,.,.
SMILES,TRPV1 PAM,FUS suppressor,Giardia killer,TRPV1 agonist,ELG1 DNA repair
COc1cc(/C=C/C(=O)Nc2cccc(S(=O)(=O)N3CCOCC3)c2)ccc1OCC#N,-1,?,-23,1,?
CC1(C)CC(=O)c2cc(-c3nc(-c4ccc(Cl)cc4)cs3)c(=O)n(-c3ccc(Cl)cc3)c2C1,.,i,.,.,.
Cc1nc(N2CCN(C(=O)c3ccco3)CC2)c2c3c(sc2n1)CC(C)CC3 (configuration not stated),-8,i,-2,?,?
COc1ccccc1Cn1c(CNS(=O)(=O)c2ccc(Cl)s2)nc2cccnc21,.,i,.,.,.
Cc1cccc(N2CCN(C(=O)N3CCCCC3)CC2)c1C,-2,i,5,82*,0%
O=C(OCc1cc(=O)n2nc(C3CC3)sc2n1)c1ccc(F)cc1,.,i,.,.,.
CC(C)CCn1c(Oc2ccc(Cl)cc2)nc2c1c(=O)n(C)c(=O)n2C,-2,i,37,1,21µM*
